Consider 112 compounds from PubChem BioAssay AID488969 (Vanderbilt High Throughput Screening Facility, 2010).

Over roughly 110,000 compounds, “z-score” has its median near -0.1; the highest 2% begin near 2. This is one part of a sample in which the highest values are shown more often than they occur. Active and inactive are the calls of the source.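 The calls were made as follows: active = z-score in the third read window above 3 or below -3; inactive = the rest.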

Metabotropic glutamate receptor 8 (Rattus norvegicus), sequence (P70579 whole entry, looked up): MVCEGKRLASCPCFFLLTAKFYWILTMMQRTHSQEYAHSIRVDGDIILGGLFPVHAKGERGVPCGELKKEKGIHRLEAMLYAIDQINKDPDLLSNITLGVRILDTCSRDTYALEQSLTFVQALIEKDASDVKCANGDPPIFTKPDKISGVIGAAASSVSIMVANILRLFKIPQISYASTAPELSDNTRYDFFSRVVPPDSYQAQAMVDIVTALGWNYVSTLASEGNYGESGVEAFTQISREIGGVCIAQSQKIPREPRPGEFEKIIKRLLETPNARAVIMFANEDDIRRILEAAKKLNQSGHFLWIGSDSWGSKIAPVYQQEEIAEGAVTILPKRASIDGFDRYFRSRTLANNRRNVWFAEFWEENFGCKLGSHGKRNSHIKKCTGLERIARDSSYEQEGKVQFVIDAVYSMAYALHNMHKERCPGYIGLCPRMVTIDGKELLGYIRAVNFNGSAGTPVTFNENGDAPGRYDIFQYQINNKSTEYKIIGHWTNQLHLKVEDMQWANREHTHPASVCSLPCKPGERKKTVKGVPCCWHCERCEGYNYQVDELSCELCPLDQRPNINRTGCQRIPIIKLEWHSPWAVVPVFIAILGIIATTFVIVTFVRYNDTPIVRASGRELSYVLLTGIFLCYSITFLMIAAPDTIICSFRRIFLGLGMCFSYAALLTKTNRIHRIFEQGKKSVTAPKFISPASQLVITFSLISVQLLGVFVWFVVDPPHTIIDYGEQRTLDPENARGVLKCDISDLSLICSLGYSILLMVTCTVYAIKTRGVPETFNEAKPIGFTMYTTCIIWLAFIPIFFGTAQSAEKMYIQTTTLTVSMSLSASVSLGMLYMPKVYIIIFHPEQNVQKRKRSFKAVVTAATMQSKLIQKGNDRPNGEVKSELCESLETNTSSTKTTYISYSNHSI

The assay concerns the target Metabotropic glutamate receptor 8 (Rattus norvegicus) (UniProt P70579). Briefly: mGluR8 Gi/Go-coupled signaling modulation – cell-based, rat, thallium flux, HTS, primary screen (AID 488969). Conditions: HEK293 rat mGluR8, GIRK (G protein-gated inwardly rectifying potassium channel) thallium flux, FluoZin2; at 10 µM; stronger effect = higher value; submaximal glutamate (EC20) added with thallium.
`COC(=O)Nc1ccc(OC)c(OC)c1` displayed a z-score of 0.503.

`CC1Oc2ccccc2C=C1/C=N/NC(=O)c1ccccc1` (configuration not stated) came in with a z-score of 1.9.

The compound `CCCCSc1nnc(-c2cc3c(C(F)(F)F)nn(C)c3s2)n1C` had a z-score of -0.355.

In the case of `COc1ccc(N=Cc2cc3c(cc2O)OC(N)=C(C#N)C3c2ccccc2)cc1` (configuration not stated), the z-score is -1.18.

For `CC(C)CCNC(=O)CO/N=C/c1ccccc1OC(F)F`, the z-score is -0.572.

`Cc1ccc(S(=O)(=O)N(C)C)cc1NC(=O)COC(=O)CCC(=O)c1ccc(F)cc1`: the z-score is -0.39.

`S=c1[nH]nc(-c2ccc(Br)o2)n1Cc1ccccc1`: the z-score was 3.42 (active).

Regarding `CC(C)c1ccc(C(=O)N2CCCN(C(=O)c3ccc(C(C)C)cc3)CC2)cc1`, the z-score was -0.119.

The compound `S=c1nn[nH]n1C12CC3CC(CC(C3)C1)C2` had a z-score of 2.46.

`Cc1ccc(C(=O)NCC2CCCO2)cc1[N+](=O)[O-]` (configuration not stated) showed a z-score of 0.0557.

Compound `O=C(NCc1nc2ccccc2[nH]1)c1cccc(S(=O)(=O)N2CCOCC2)c1` came in with a z-score of 0.567.

`Cc1ccccc1NC(=S)c1nc2ccccc2[nH]1`: the z-score is 10.9 (active).

As for `COCCN=c1scc(-c2cccs2)n1/N=C/c1ccc(O)c(O)c1O`, the z-score amounted to 2.93.

As to `Cc1ccc(S(=O)(=O)NC2CCCC2)cc1C`, the z-score was -0.157.

The compound `O=C(CNC(=O)c1cccc(F)c1)N/N=C/c1cc(Br)ccc1OC(=O)/C=C/c1ccco1` had a z-score of 2.46.

For the compound `O=C(CSc1nnc(Cc2cc(=O)[nH]c(=O)[nH]2)n1-c1ccccc1)NCC1CCCO1` (configuration not stated), the z-score was 0.18.

Consider `CC(=O)Nc1ccc(S(=O)(=O)NCCC(=O)Nc2ccc(C)c(Cl)c2)cc1`, for which the z-score was -0.0921.

`Cn1c(C(=O)NCCCN2CCN(c3ccccc3F)CC2)cc2c(=O)[nH]c3ccccc3c21`: the z-score turned out to be -0.0771.

Turning to `CCN(CC)S(=O)(=O)c1ccc(-c2nnc(SCC(=O)Nc3ccc(OC)c(OC)c3)o2)cc1`, the z-score was found to be 0.581.

As for `Cc1cccc(-n2ncc3c(NCCc4ccc(S(N)(=O)=O)cc4)ncnc32)c1`, the z-score is 8.89 (active).

`Cc1ccc(-c2n[nH]c(=S)n2/N=C\c2ccco2)cc1` had a z-score of -0.16.

With `CCOc1ccc2oc(-c3ccccc3)c(C(=O)N3CCN(CCO)CC3)c2c1`, the z-score was -0.457.

In turn, `O=C(NC(=S)N1CCN(c2ccc(F)cc2)CC1)C12CC3CC(CC(C3)C1)C2` registered a z-score of 2.89.

`COc1ccccc1NC(=O)c1ccc(S(=O)(=O)N2CCCC2)cc1`: the z-score is 3.99 (active).

`CC(C)c1ccccc1N=C1SCCN1C1CCS(=O)(=O)C1` (configuration not stated) yielded a z-score of 0.193.

In the case of `CC(C)CCOP(=O)(c1ccc(N(C)C)cc1)C(O)c1ccccn1` (configuration not stated), the z-score was 5.74 (active).

Consider `Cc1ccc2[nH]c(=O)c(CN(CCO)C(=O)N(C)C)cc2c1`, for which the z-score was -0.0536.

The compound `O=C(O/N=C\c1ccc(N2CCCCC2)c([N+](=O)[O-])c1)c1cccc(Cl)c1` displayed a z-score of -0.494.

For `Cc1ccc(Nc2cc(-n3cccn3)ncn2)c(C)c1`, the z-score came to -0.35.

With `Cc1cccc(NC(=O)c2sc(NC(=O)COc3ccccc3)c(C#N)c2C)c1C`, the z-score is -0.152.

`N#Cc1c(N2CCN(C(=O)c3ccco3)CC2)nc(-c2ccccc2)c2c1CCCC2` came in with a z-score of -0.665.

On to `Cc1nc(NC(C)C(=O)O)c2nc(C)oc2n1` (configuration not stated), for which the z-score was -0.0905.

In turn, `CCN1C2=NCCCN2c2ccccc21` returned a z-score of 0.0152.

`O=S(=O)(Nc1ccc(N2CCCCC2)cc1)c1cccs1` came in with a z-score of -0.488.

For the compound `CCOC(=O)c1sc(NC(=S)NC(=O)c2ccccc2)c(C(=O)OCC)c1C`, the z-score is 0.582.

Compound `O=C(c1sc2ccccc2c1Cl)N(Cc1ccccc1)C1CCS(=O)(=O)C1` (configuration not stated) yielded a z-score of 1.16.

Turning to `CC(C)n1c(=O)[nH]c2ccccc21`, the z-score was 1.11.

Turning to `COc1ccc(C(=O)NCc2ccccc2)cc1Br`, the z-score was -0.234.

`CCc1nnc(NC(=O)c2ccc(S(=O)(=O)N3CCCc4ccccc43)cc2)o1` displayed a z-score of 0.372.

`O=C1CCC2CCCCC2(O)O1` (configuration not stated) displayed a z-score of -0.0285.

`CCCN(Cc1ccc(N(C)C)cc1)CC1CC1` gave a z-score of -0.858.

Consider `O=C(NC(=S)N1CCCc2ccccc21)c1ccc(Cl)cc1`, for which the z-score is 15.6 (active).

On to `Cc1cc(NC(=O)COc2ccccc2)n(-c2ccccc2)n1`, for which the z-score amounted to -0.119.

Compound `Cc1ccc(NC(=O)CSc2nc3ccccc3c(=O)n2CCCN2CCCCC2)cc1C` yielded a z-score of 0.975.

In turn, `Cn1c(SCc2cccc3ccccc23)nnc1-c1ccco1` had a z-score of 2.15.

`CCNC(=S)SCCOc1ccc(C)cc1` came in with a z-score of 0.376.

`CC1CCC(=C(C#N)C(=O)Nc2cccc(Cl)c2)CC1` (configuration not stated) came in with a z-score of -0.314.

`Cc1ccc(OCCSc2nnc(-c3ccncc3)n2C)cc1` displayed a z-score of -0.157.

Consider `CCNC(=S)Nc1ccc(Cl)cc1Cl`, for which the z-score amounted to 0.108.

Consider `CC(=O)n1cc(Nc2ccccc2C(=O)O)c2ccccc21`, for which the z-score was -1.18.

`CSc1nnc(C2CCCN2)n1C` (configuration not stated): the z-score is 0.383.

Regarding `CCOc1ccccc1Nc1nnc(Cc2ccccc2Cl)c(=O)[nH]1`, the z-score was 12.8 (active).

For `C/C=C/Cn1c(Br)nc2c1c(=O)n(C)c(=O)n2C`, the z-score was 1.47.

In turn, `CCN(CC)CCCn1c(C)cc2c(c1=O)C(c1ccc(OC)c(OC)c1OC)C(C#N)=C(N)O2` (configuration not stated) had a z-score of -0.47.

For `COc1ccc2occ(C(C)=O)c2c1`, the z-score came to -1.2.

`Cc1cccc(NC(=O)N(Cc2nc3ccccc3c(=O)[nH]2)C2CCCC2)c1` gave a z-score of 2.35.

As to `N#Cc1ccccc1NC(=O)CNc1ccc(Cl)c(C(F)(F)F)c1`, the z-score was 2.38.

In turn, `C/C(N)=C(/C#N)C(=O)CSc1nnnn1-c1ccc(C)cc1` displayed a z-score of 0.331.

As to `O=C(NC(NNc1ccc([N+](=O)[O-])cc1)(C(F)(F)F)C(F)(F)F)c1ccccc1Cl`, the z-score was -0.392.

For the compound `CCCn1c(N)c(C(=S)NC(=O)C2CC2)c(=O)n(C)c1=O`, the z-score is 0.941.

For `Cc1ccc(S(=O)(=O)N2CCCC2C(=O)O)cc1` (configuration not stated), the z-score is 0.451.

Take `COc1ccc(OCc2nc(N)nc(Nc3ccccc3)n2)cc1`: the z-score was 5.72 (active).

With `CN1C(=O)c2ccc(NC(=O)c3ccc(N4CCCCC4)c([N+](=O)[O-])c3)cc2C1=O`, the z-score stood at -0.139.

For the compound `CC1CCC(NC(=O)CC2Oc3ccccc3NC2=O)CC1` (configuration not stated), the z-score was -0.471.

On to `COc1ccc2sc3ccccc3c(=O)c2c1`, for which the z-score was -0.213.

Compound `O=c1cc(C(F)(F)F)oc2c1ccc1ccccc12` registered a z-score of -0.211.

For `O=C(NCc1ccc(Cl)cc1Cl)C(=O)N1CCCCC1`, the z-score was 0.112.

The compound `CCCCOc1ccc(Cc2c(Cl)nc(SC)nc2N2CCOCC2)cc1` came in with a z-score of 0.0392.

In turn, `COc1cc2c(=O)n(CCCN3CCOCC3)c(=S)[nH]c2c(OC)c1OC` registered a z-score of 2.07.

Regarding `Cc1ccc(S(=O)(=O)N2CCN(C3CC(=O)N(Cc4ccccc4)C3=O)CC2)cc1C` (configuration not stated), the z-score amounted to -0.767.

Turning to `CCOC(=O)Nc1nc(C)c(C(=O)N(C)C)s1`, the z-score is -0.0609.

Regarding `S=c1[nH]c2ccc(Cl)cc2[nH]1`, the z-score was 0.488.

On to `Cc1ccc(C(=O)O)cc1S(=O)(=O)N1CCOCC1`, for which the z-score is -0.267.

With `CCn1c(NC(=O)c2ccc(F)cc2)c2ccccc2nc1=O`, the z-score came to 0.0383.

Compound `CCOC(=O)C1[C@H]2C(=O)N(C(C)c3ccc(OC)cc3)C[C@]23C=C[C@H]1O3` (some centres not stated) came in with a z-score of 0.209.

For `Cc1ccc2oc(-c3cccc(NC(=S)NC(=O)c4cccs4)c3)nc2c1`, the z-score is 3.78 (active).

Consider `CC(C)OC(=O)CSc1nc2ncccc2[nH]1`, for which the z-score is -0.0946.

`COc1cc(NC(=O)c2ccc(COCC(F)(F)F)cc2)cc(OC)c1OC` displayed a z-score of -0.608.

In turn, `Cn1c(=O)c2c(nc(NCCO)n2C)n(C)c1=O` yielded a z-score of 0.204.

For the compound `CCC(c1nnnn1Cc1ccccc1)N(Cc1ccco1)Cc1cc2cc(OC)ccc2[nH]c1=O` (configuration not stated), the z-score is -0.0441.

`CN(C)CCCOC(=O)c1ccccc1Cl` had a z-score of 0.35.

Consider `COC(=O)c1cccc(NC(=O)NC23CC4CC(CC(C4)C2)C3)c1`, for which the z-score worked out at -0.16.

For the compound `Cc1nc(NC(=S)NC(=O)c2ccccc2)sc1C(=O)N(C)C`, the z-score is -0.185.

For the compound `Cc1noc(C)c1S(=O)(=O)N1CCC(C(=O)N2CCN(C(=O)c3ccco3)CC2)CC1`, the z-score was -0.53.

On to `CCC(=O)NC(c1cccs1)c1cc([N+](=O)[O-])c2cccnc2c1O` (configuration not stated), for which the z-score was found to be -0.0253.

Consider `S=c1[nH]nc(-c2cc3c(s2)-c2ccccc2CC3)o1`, for which the z-score was 16.3 (active).

The compound `CCOC(=O)C1CCCN(C(=O)Cn2sc3nc(C)cc(C)c3c2=O)C1` (configuration not stated) had a z-score of 2.2.

For `CCn1c(SCC(=O)Nc2nc(-c3ccccc3)cs2)nnc1-c1ccccc1O`, the z-score is -0.347.

`Cc1ccc(N2CC3=C(C2=O)C(c2ccccc2)NC(=O)N3C)cc1` (configuration not stated) registered a z-score of -0.193.

As to `Fc1cccc(C2NN=C(c3ccccc3)S2)c1` (configuration not stated), the z-score is 6.37 (active).

Compound `Cc1ccc(-c2n[nH]c(=S)n2/N=C/c2cccn2C)cc1` yielded a z-score of 1.02.

With `O=C(Nc1nnc(CSCc2ccc(F)cc2)s1)c1cccc([N+](=O)[O-])c1`, the z-score was -0.37.

Turning to `CCN(c1ccccc1)S(=O)(=O)c1ccc(NC(=S)NC(=O)c2cccs2)cc1`, the z-score is 2.75.

`CCN(CC)C(=O)C(=O)N/N=C/c1ccc(Br)cc1` showed a z-score of 0.0116.

`CC(/C=N/n1c(COc2ccccc2)n[nH]c1=S)=C\c1ccccc1`: the z-score was determined as 1.93.

In turn, `COc1ccc(Cn2c(-c3ccco3)nc3oc4cc(OC)ccc4c(=O)c3c2=O)cc1` displayed a z-score of 2.22.

The compound `CCCCCCn1c(C)nc2c(c1=O)c1nc3ccccc3nc1n2/N=C/c1ccco1` gave a z-score of 0.218.

With `COC(=O)Oc1cncc(C(=O)O)c1`, the z-score was -0.0704.

In turn, `COc1ccc(C(=O)NN(c2ccccc2)c2ccccc2)cc1` gave a z-score of -0.0602.

As to `CO/N=C/c1ccc(Sc2ccccc2)c([N+](=O)[O-])c1`, the z-score is -0.0163.

For the compound `CCc1nc(N)c(C#N)c(-c2cccc3ccccc23)c1C`, the z-score was determined as 0.197.

Consider `O=C(NC(=S)Nc1ccc(S(=O)(=O)NC2CCCCC2)cc1)c1cccs1`, for which the z-score is 0.16.

For `CN(C)CCN1C(=O)c2oc3ccccc3c(=O)c2C1c1cccc(Br)c1` (configuration not stated), the z-score is 0.553.

On to `O=C(NCC1CCCO1)c1ccc2c(=O)n(CC3CCCO3)c(=S)[nH]c2c1` (configuration not stated), for which the z-score is 0.352.

For the compound `Cc1cccc(OCCSc2nc3c([nH]2)c(=N)ncn3Cc2ccccc2)c1`, the z-score worked out at -0.0916.

The compound `Cc1cccc(NC(=S)c2nc3ccccc3s2)c1` yielded a z-score of 0.84.

As for `CCOc1cc(C)c(Cl)cc1S(=O)(=O)NCc1ccc2c(c1)OCO2`, the z-score is -0.837.

Turning to `O=C(NCCSc1c[nH]c2ccccc12)c1ccco1`, the z-score is 3.57 (active).

In turn, `CN(C(=O)CSc1nc2ccccc2n1CCc1ccccc1)C1CCS(=O)(=O)C1` (configuration not stated) returned a z-score of 0.483.

With `COc1cccc(NC(=O)COC(=O)c2c3c(nc4ccccc24)CCC(C)C3)c1` (configuration not stated), the z-score was found to be -0.604.

`Cc1cccc(N2CSC3=C(C#N)C(c4ccc(C)o4)CC(=O)N3C2)c1` (configuration not stated): the z-score is -0.375.

For the compound `CCOCCCNC(=O)Cc1c(C(=O)O)[nH]c2ccc(Cl)cc12`, the z-score is 0.12.
